Reference: ChEMBL document CHEMBL4513216, “Probing the Open Global Health Chemical Diversity Library for Multistage-Active Starting Points for Next-Generation Antimalarials” (ACS Infect Dis, 2020)
About 8,600 (12%) of roughly 69,000 compounds showed an effect of 50% or more. For the sample, strong results were picked, then their nearest neighbours and some compounds at random.

Each compound was assayed on Plasmodium berghei (assay: Screen against P. berghei liver stage (PbLuc), transformed with Luciferase, at 10uM). Settings: tested at 10 uM.
Format: functional, HepG2

| Compound | INHIBITION [%] |
| --- | --- |
| CO[C@@H]1CCC[C@@H](N(C)C(=O)c2cn3cc(C)ccc3n2)[C@H]1O | -11.125 |
| COCCC(=O)N1CCCC(CCC(=O)NCc2ccccc2F)C1 (stereo not given) | -4.12 |
| CCS(=O)(=O)N1C[C@@H](C(=O)NC(C)C)[C@@]2(Cc3ccccc3C(=O)N2)C1 | -8.31 |
| CN1CCOC(CNCc2csc(C3CCCCC3)n2)C1 (stereo not given) | 13.6 |
| COc1ccc(Cc2nc3c([nH]2)CC(C)(C)CNC3=O)c(OC)c1 | 16.8 |
| Cc1nccn1C1CCCN(C(=O)c2cc(O)nc3ccccc23)C1 (stereo not given) | 52.7 |
| CS(=O)(=O)c1ccc(C(=O)N2CCCC(n3cccn3)C2)cc1 (stereo not given) | 18.8 |
| Cc1cnn(CCNCC(O)COc2ccc(C#N)cc2)c1 (stereo not given) | 26.3 |
| O=C(NCc1nc(C2CC2)no1)N1CCOC(c2cccc(F)c2)C1 (stereo not given) | 53.6 |
| CCOc1nc2cnccc2n(CC(=O)NCc2ccco2)c1=O | 46.7 |
| CC(C)C(C)NC(=O)Nc1ccc(CS(C)(=O)=O)cc1 (stereo not given) | 3.16 |
| Cc1nc(N)nc(C)c1CC(=O)NCc1ccc2nonc2c1 | 61.2 |
| CNC(=O)c1[nH]nc2ccc(I)cc12 | 77.7 |
| CN(Cc1c(F)cccc1Cl)C(=O)Cn1cnc(C#N)n1 | 28.7 |
| c1cc(CNCC2Cn3nncc3CO2)ccn1 (stereo not given) | 29.8 |
| CC(C)Cn1nc(-c2ccc(C(=O)O)cc2)cc1-c1ccc(F)cc1 | 54.3 |
| COC(=O)C(CNC(=O)Nc1cn[nH]c1)Cc1cccc(C)c1 (stereo not given) | 11.9 |
| COc1ccccc1CN1CCCCC1c1n[nH]cc1-c1cc(C)no1 (stereo not given) | 24.8 |
| Cc1nc2n(n1)CC(Nc1cc(C(F)(F)F)nc3ncnn13)CC2 (stereo not given) | -29.2 |
| CN1CCCCC12CCN(C(=O)c1cccn1C)CC2 | 50.7 |
| CCOC1CC2(CCN(C(=O)Cc3ccccn3)CC2)C1 | 31.2 |
| Cn1nccc1-c1nc2c(cc1C(=O)O)CCN(C(=O)C1CC1)CC2 | 72.3 |
| Cc1cc(C)n(CC2CCCN2CC(=O)N(C)CCC#N)n1 (stereo not given) | 36.1 |
| O=C([C@H]1CN(Cc2ccoc2)C[C@H]2OCC[C@@H]12)N1CCCCO1 | 39.4 |
| CCN1CC(CN(C)Cc2nc(-c3ccc(C)o3)oc2C)CC1=O (stereo not given) | 34.2 |
| Cc1cc(NCCO)nc2[nH]nc(N)c12 | 26.7 |
| COc1cccc(C(=O)N2CCN(Cc3nc(C(C)C)no3)CC2)c1 | 43.3 |

| Compound | INHIBITION [%] |
| --- | --- |
| CCc1ncc(CN2CCC(Oc3ccccc3OC)CC2)cn1 | -40 |
| OCCOc1ccc(NCc2cccc3cn[nH]c23)cn1 | -1.45 |
| O=C(CCN1CCCN(c2nccs2)CC1)Nc1ccccc1 | 15.2 |
| Cc1cc(CC(C)NC(=O)Cc2cc(F)ccc2C)[nH]n1 (stereo not given) | 73 |
| CC(NC1CCN(CC(=O)N(C)C)CC1)c1cnn(C(C)C)c1 (stereo not given) | 19.8 |
| CC(C)n1cc(C(=O)NCC(CO)Cc2cccs2)cn1 (stereo not given) | 5.78 |
| CCC(=O)N1CCC2(CC1)CC(CC(N)=O)c1ccc(F)cc12 (stereo not given) | -26.5 |
| COc1ccc(CN(C)[C@@H]2CN(C(=O)c3cccn3C)C[C@H]2O)cc1 | 32.8 |
| Cc1cnn(CC2CN(c3nc4ccccc4o3)CCO2)c1 (stereo not given) | 44.1 |
| Cc1ccc(C(=O)Nc2cc(C(N)=O)ccc2N2CCCCC2)cc1F | 69.3 |
| CC1CN(CCC(=O)NCCc2cccnc2)Cc2ccccc2O1 (stereo not given) | 26.1 |
| Cc1ccc(CN2CCC[C@@H]3CN(C(=O)c4ccco4)C[C@@H]32)o1 | -2.35 |
| CCN(CC)C(=O)Cn1cc(C(=O)NCCc2nc(C)c(C)s2)nn1 | 39 |
| O=c1c2cccnc2ccn1Cc1nccn1C1CC1 | 14.9 |
| Cc1nn(-c2ccccc2)c(C)c1CN1CCNCC1 | 40.9 |
| Cc1cc(O)c(OCC(=O)Nc2nc3c(s2)CCCCC3)cn1 | 54.9 |
| CC(C)(C)c1cc(NC(=O)CN2CCc3cncnc3C2)on1 | -9.76 |
| CC(C)CCC(=O)N1CCN(C(=O)c2ccc3nccn3c2)CC1 | 24.2 |
| COC(=O)c1cc(OCC2CCC2)cc(C(=O)N[C@@H]2CNCC[C@H]2O)c1 | 11.9 |
| CC(C)c1nnc2sc(CC3CN(Cc4ccccc4)CCO3)nn12 (stereo not given) | 42.8 |
| CCCNC(=O)c1cc(C(C)C)nc(N2CCCC2)n1 | 32.5 |
| CCN1CCC2(CC1)CC(NC(=O)N(C)C)c1cc(C)ccc12 (stereo not given) | 12.2 |
| Cc1ccccc1N1CCN(C(=O)CC(C)C)CC1 | 56.5 |
| O[C@@H]1CN(Cc2cccnc2)C[C@H]1Oc1ccccc1 | 26.8 |
| Cc1ccc(Sc2ccc(CN3CCC4(CCCNC4=O)C3)o2)cc1 (stereo not given) | 90.8 |
| CC(C)NC(=O)CCNC(=O)Nc1ccc(-n2cncn2)c(F)c1 | -18 |
| Cc1ncc2c(n1)CN(CC(=O)Nc1nnc(C)s1)CC2 | 34.7 |

| Compound | INHIBITION [%] |
| --- | --- |
| O=C(O)c1c(-c2cccnc2)ncc2c1CCN(Cc1ccccn1)C2 | -33.9 |
| CN(C)C(=O)COCc1cncc2c1CCN(Cc1ccccn1)C2 | -11 |
| Cc1c(NC(=O)CN(C)S(C)(=O)=O)cccc1OC1CCCC1 | -28.2 |
| Cc1ccc2c(CC(=O)N(C)CCN(C)C)c(C)[nH]c2c1C | 50.75 |
| CC(C)(C)c1cc(=O)n2c(n1)SCC(C(=O)NCc1ccco1)C2 (stereo not given) | 46.1 |
| Cc1cccc(-c2noc(CN3CCn4c(nnc4C4CC4)C3)n2)c1 | -14.8 |
| Cc1nn2cccnc2c1C(=O)NCc1ccccc1OCC1CC1 | 18.3 |
| O=C(O)c1cc(S(=O)(=O)Nc2cc(Cl)ccc2F)cc2c1OCCO2 | 27.6 |
| O=C1CC(c2ccc3c(c2)OCO3)c2cnn(C3CCCC3)c2N1 (stereo not given) | 87.9 |
| Cc1nc(C)n(C2CCCN(C(=O)c3ccc(OC(C)C)nc3)C2)n1 (stereo not given) | 5.907 |
| Cc1noc(C)c1CN1CCc2cnn(C)c2C1COCC1CC1 (stereo not given) | 23.3 |
| CN(C)c1ccc(C(=O)N2CCCN(Cc3cscn3)CC2)nn1 | -31.8 |
| CC1CN(C(=O)c2cscn2)c2ccccc2S1 (stereo not given) | 63.7 |
| Cc1noc(C)c1CN1C[C@H]2CNC[C@H]2C1 | -19.2 |
| COC(C)(C)CC(C)NCc1cn2ccccc2n1 (stereo not given) | 8.38 |
| Cc1cccc(C(=O)NC2CCN(c3cnn(C)c3)C2=O)c1C (stereo not given) | 30.5 |
| O=C(CO)N1CCc2onc(Cn3cccn3)c2C1 | 51.2 |
| CN1C(=O)C2(CCCN(C(=O)c3cccnc3O)C2)c2ccccc21 (stereo not given) | 7.25 |
| Cc1nc(NS(=O)(=O)c2cccc(F)c2C)no1 | 74.5 |
| CC(=O)N1CC(c2ccnc(Nc3ccc(C)cn3)n2)C1 | -9.32 |
| Cc1ccc(NC(=O)c2nc3c(s2)CCCN3C(=O)C2CC2)cn1 | -0.804 |
| CN1CCN(c2nsc(-c3ccccc3)c2C#N)CC1 | 33.3 |
| COc1ccc(F)cc1-n1cnc(CCNC(C)=O)c1 | 35.1 |
| CN(Cc1csc(-c2ccccc2)n1)C(=O)CCn1ccccc1=O | 66.9 |
| Cc1cc(C(=O)N2CCCN(Cc3nccn3C(C)C)CC2)no1 | -6.35 |
| O=C1CCOC[C@]2(CN(Cc3ccccc3)C[C@H]2c2cccnc2)N1 | 20.6 |
| Cc1ccc(CN2CC[C@@H]3[C@@H](CO[C@H]3CN3CCN(C)CC3)C2)s1 | -35.9 |

| Compound | INHIBITION [%] |
| --- | --- |
| CC(C)Cc1nc(CN2CCCC2Cn2cncn2)no1 (stereo not given) | 9.85 |
| NC(=O)c1cccc(CN2CCOC(Cn3cccn3)C2)c1 (stereo not given) | 30.2 |
| O=C(OCc1ccccc1)c1cccc(NC(=O)C2COCCO2)c1 (stereo not given) | 7.44 |
| Cc1nn(Cn2ccc(C(=O)N3CCCC3)n2)c(C)c1Cl | 7.92 |
| CCC(C)N(Cc1sccc1C)C(=O)c1cc(N)ccn1 (stereo not given) | 43.9 |
| CCn1ccnc1C1CCN(C(=O)C(O)c2ccc(Cl)cc2)CC1 (stereo not given) | 6.66 |
| Cc1n[nH]c(C)c1CCC(=O)NCC1COc2ccccc2C1 (stereo not given) | 52.6 |
| Cc1cccc(C(=O)N2CCc3c(CN(C)C)nn(C)c3C2)n1 | 38.3 |
| COCCNC(=O)CCn1ncc2c(Cl)cccc21 | 55.7 |
| Cc1nnc(CN(Cc2ccc3c(c2)OCO3)C2CCCCC2)o1 | -9.76 |
| CCOc1ccc(CN2CCC(c3nc(C)cc(C)n3)C2)cc1CO (stereo not given) | 44.05 |
| CCS(=O)(=O)N1Cc2ncn(CC3CC3)c2C(COC)C1 (stereo not given) | 11.5 |
| CCNC(=O)C(C)NC(=O)c1cnc(-c2ccc(C)cc2C)s1 (stereo not given) | 50.5 |
| COc1ccccc1N1CCC(CNS(=O)(=O)c2cccc(C#N)c2)C1 (stereo not given) | -4.94 |
| CC(C(=O)N1CCC(Nc2cccnn2)CC1)n1cccn1 (stereo not given) | 45.7 |
| CCOCCCNc1ncc(-c2cccc(F)c2)c(-c2nccn2C)n1 | 8.12 |
| c1ccc2ncc(CC3CCNCC3)cc2c1 | -0.232 |
| CCc1nc(N2CCC3(CC2)CC(=O)N(Cc2ccc(Cl)cc2)C3)no1 | -88.1 |
| CCC(CO)NCc1ccc(-c2ccc(Cl)cc2)o1 (stereo not given) | 17.7 |
| CC(=O)Nc1ccc(CNCc2ccc(CS(C)(=O)=O)cc2)cc1 | 38 |
| CN(C)C(=O)COC1COC2(CCN(CC3CCOCC3)CC2)C1 (stereo not given) | 12.2 |
| CCNC(=O)C1CCN(Cc2csc(-c3ccc(C)o3)n2)CC1 | 20.2 |
| O=C1CCNc2ccc(F)cc2CN1Cc1ccco1 | 1.8 |
| Cc1ccc([C@]2(O)CC[C@H]3CN(Cc4cccc(Cl)c4Cl)C[C@H]32)nc1 | 62 |
